Among the data in PubChem BioAssay AID893 (National Center for Advancing Translational Sciences (NCATS), 2007) are Potency and activity change, negative = inhibition values, retold here.

Molecules are shown by their SMILES. Where “and” joins values, the source holds several entries; their conditions need not be identical. Identical values can stand only once. Among all 75,000 compounds or so, about 5,700 (7.6%) were called active. Entries that show only a call come without a potency. Inconclusive results (about 7%) are left out. The sample holds actives, similar compounds and a random draw of the others, so the mix is not that of the screen. Values without a mark were called inactive. The call rests on the fitted dose curve; in most records, active means well fitted inhibition curve with a large enough effect; inconclusive means small, poorly fitted or top-dose-only effect; inactive means no such curve, though single readings can be large or run the other way.
Potency means the concentration at half of the fitted maximal effect.

In the assay the target is 3-hydroxyacyl-CoA dehydrogenase type-2 (Homo sapiens) (UniProt Q99714). Briefly: qHTS Assay for Inhibitors of HSD17B4, hydroxysteroid (17-beta) dehydrogenase 4.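 Further: the protocol describes HADH2 (HSD17B10) and not the HSD17B4 of the title; nearly all actives have a fitted effect of over 70% in size.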 The settings on record: recombinant HSD17B10, NADH fluorescence kinetic; series mostly up to 57.1 µM. Summed up:
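His-tagged E. coli-expressed HADH2 at 20 nM in 100 mM Tris-HCl pH 9.0 with 0.01 % Tween-20, preincubated 15 min with compound at room temperature. Reaction with 1 mM NAD+ and 90 uM beta-hydroxybutyryl coenzyme A; NADH fluorescence (360/450 nm) read kinetically over 4 min, last minus first point.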
For orientation: Quantitative high-throughput screening tests each substance at several concentrations.
For the molecule `CC(NC(=O)c1ccc(Cl)cc1)C(=O)N1CCCCC1` (stereo not drawn), the Potency entry was “inactive”.

For the molecule `COc1ccc(C(CC(=O)O)NC(=O)Cc2ccccc2)cc1` (stereo not drawn), the Potency entry was “inactive”.

As for `O=c1c(-c2cccs2)nc2cnc(Oc3ccccc3)nc2n1-c1ccccc1`, the Potency was 25.1 µM (active).

`CC(C)c1ccc2c([Si](C)(C)C)c3c(nc2c1)-c1cccc(=O)n1C3`: the Potency entry is “inactive”.

Turning to `COc1ccc(C(=O)CSc2nnc(COc3ccccc3)n2Cc2ccco2)cc1`, the Potency result was “inactive”.

On to `CC(C)NC(=O)N1CC[C@@]2(CCCN(C(=O)c3ccco3)C2)C1`, for which the Potency result is “inactive”.

For `C[C@@H](C(=O)Nc1ccc2ccccc2c1)[C@@H]1C[C@@]1(C)[C@@H](NC(=O)c1cccnc1)c1ccccc1`, the Potency entry is “inactive”.

Turning to `Cc1ncn(C23CC4CC(CC(O)(C4)C2)C3)n1`, the Potency entry was “inactive”.

As to `CCOc1ccc2cc(C#N)c(SCC(=O)OC)nc2c1`, the Potency entry is “inactive”.

On to `CC(C)Cn1c(N)c(C(=O)NCc2cccs2)c2nc3ccccc3nc21`, for which the Potency is 15.8 µM (active).

In the case of `Cc1cc(Nc2ccc(Br)cc2F)n2ncnc2n1`, the Potency entry is “inactive”.

`COc1cccc(C2/C(=C(/O)c3ccncc3)C(=O)C(=O)N2CCCN(C)C)c1` (stereo not drawn): the Potency entry was “inactive”.

On to `C=C(C)C1CC=C(CO)CC1` (stereo not drawn), for which the Potency result was “inactive”.

Take `O=c1cnc2cnc(Nc3ccccc3)nc2n1Cc1ccc(F)cc1`: the Potency result is “inactive”.

As to `COC(=O)[C@@]1(Cc2ccc(F)cc2)[C@H]2c3cc(C(=O)N4CCCC4)n(Cc4ccc(OC(F)(F)F)cc4)c3C[C@H]2CN1C(=O)c1ccccc1`, the Potency entry was “inactive”.

As for `Cc1cc(C)c2c(n1)nn1c(N3CCN(c4cccc(Cl)c4)CC3)cc(C)nc21`, the Potency is 3.16 µM (active).

With `Cc1nc2cnc(N3CCNCC3)nc2n(CCc2ccccc2)c1=O`, the Potency is 25.1 µM (active).

For the molecule `O=C(O)CCC(=O)N(Cc1cccs1)Cc1cccs1`, the Potency result was “inactive”.

`O=C(NCc1ccc(Cl)cc1)c1cc2c(nc3sccn32)s1`: the Potency was 20 µM (active).

Turning to `Cn1c2c(c(=O)n(C)c1=O)C(c1ccc(O)cc1)Nc1ccccc1O2` (stereo not drawn), the Potency entry is “inactive”.

`CCOC(=O)c1cc(C)sc1NC(=O)C1CCC1`: the Potency entry is “inactive”.

For the molecule `O=C(Nc1cccc(NC(=O)N2CCN(c3ccccc3)CC2)c1)N1CCN(c2ccccc2)CC1`, the Potency result is “inactive”.

In the case of `Cc1cc(C)c2nc3c(c([C@H](O)[C@@H]4CCCCN4)c2c1)CC/C3=C/c1ccc(Cl)cc1`, the activity change, negative = inhibition is 9.81% [at 11.4 µM].

For the molecule `O=C(c1cc(C(F)(F)F)cc(C(F)(F)F)c1)N1CCC2(CC1)CN(c1ccncc1)C2`, the Potency entry is “inactive”.

Take `C=CCn1c(COc2ccccc2)nnc1SCC(=O)NCC(=O)OCC`: the Potency entry was “inactive”.

Regarding `COCCn1c(CN2CCC(Cc3ccccc3)CC2)nc2c1c(=O)n(C)c(=O)n2C`, the Potency result is “inactive”.

For `CC1CCCC(C)N1CCCNC(=O)c1cc2c(=O)n(C)c3ccccc3c2n1C` (stereo not drawn), the Potency was 31.6 µM (active).

For the molecule `CN(Cc1ccccc1)c1nc2c(c(=O)[nH]c(=O)n2C)n1CCSc1nc2ccccc2[nH]1`, the Potency entry is “inactive”.

`O=c1cc(CSc2ccc(Cl)cc2)nc(N2CCOCC2)[nH]1`: the Potency result was “inactive”.

On to `C=CCn1c(SCc2cc(C(=O)OC)c(C)o2)nnc1-c1ccncc1`, for which the Potency result was “inactive”.

With `O=C(O)C1C2C=CC(C2)C1C(=O)N1CCN(CCO)CC1` (stereo not drawn), the Potency entry is “inactive”.

Take `O=S(=O)(O)c1nc2ccccc2n1Cc1ccc(Cl)cc1`: the Potency result is “inactive”.

For `O=C(Nc1c(C(=O)N2CCCCC2)cnn1-c1ccccc1)c1ccco1`, the Potency result was “inactive”.

With `c1ccc(CCN2CCN=C2Cc2ccccc2)cc1`, the activity change, negative = inhibition was 7.62% [at 11.4 µM].

With `CCOC(=O)c1ccc(N2C(=O)CC(N3CC(C)OC(C)C3)C2=O)cc1` (stereo not drawn), the Potency result was “inactive”.

Regarding `O=C(NCc1ccc2c(c1)OCO2)C1CCCN(S(=O)(=O)c2cccs2)C1` (stereo not drawn), the Potency result was “inactive”.

As to `CCOC(=O)N1CCN(Cc2oc(CO)cc(=O)c2O)CC1`, the Potency entry was “inactive”.

Regarding `CCCNC(=O)C1CC(=O)N(c2ccc(OCC(=O)Nc3cccc(C)c3C)cc2)C1` (stereo not drawn), the Potency result was “inactive”.

Turning to `O=C(c1cn(-c2ccccc2)nc1-c1cccnc1)N1CCCCC1`, the Potency result was “inactive”.

`Cc1cccc(NC(=O)CSc2nc3c(c(=O)[nH]2)CCC3)c1C`: the Potency entry was “inactive”.

`O=C(CCN1C(=O)c2ccccc2C1=O)NCCN1CCOCC1`: the Potency entry is “inactive”.

With `CN1CCN(Cc2nc3c(c(=O)n(C)c(=O)n3C)n2Cc2cccc3ccccc23)CC1`, the Potency result is “inactive”.

For the molecule `COc1cccc(N2CC(C(=O)Nc3c(C)cccc3C)CC2=O)c1` (stereo not drawn), the Potency result was “inactive”.

As to `CCOC(=O)N1CCC(NC(=O)Cc2cn(C)c3ccccc23)CC1`, the Potency result was “inactive”.

With `CCn1c(SCC(=O)NCC2CCCO2)nc2cc(S(=O)(=O)N3CCCCC3)ccc21` (stereo not drawn), the Potency entry was “inactive”.

On to `CC(C)(O)CCC(O)[C@@](C)(O)C1CC[C@]2(O)C3=CC(=O)C4CC(O)C(O)C[C@]4(C)C3CC[C@]12C` (stereo partly drawn), for which the Potency result was “inactive”.

For the molecule `O=C(C(Cc1ccccc1)n1cccc1)N1CCN(C2CCCCC2)CC1` (stereo not drawn), the Potency result was “inactive”.

With `Cc1nc2ccccc2c2oc(C(=O)NCC3CCCO3)cc12` (stereo not drawn), the Potency is 31.6 µM (active).

`CCC1CCCCN1CCNS(=O)(=O)c1ccc2c(c1)CCN2C(C)=O` (stereo not drawn): the Potency entry is “inactive”.

Turning to `COC(=O)c1ccc(S(=O)(=O)c2ccc(C(=O)OC)s2)s1`, the Potency result is “inactive”.

As to `CCCc1nnc(NC(=O)c2cc(OC)cc(OC)c2)s1`, the Potency result is “inactive”.

For the molecule `CCOc1ccc2[nH]c(=O)c(CN(CCCO)C(C)=O)cc2c1`, the Potency was 31.6 µM (active).

For `COC(C)(C)[C@]12CC(O)(C(C)C)ON1[C@H]1CCCCC1N2O` (stereo partly drawn), the Potency result is “inactive”.

For `O=C(CS(=O)(=O)Cc1ccccc1)NCC1CCCO1` (stereo not drawn), the Potency entry was “inactive”.

With `CCOC(=O)c1nc(-c2ccc3c(c2)OCO3)[nH]c1C`, the Potency is 20 µM (active).

In the case of `O=C(Nc1ccccc1F)C1C2C=CC3(O2)C1C(=O)N(c1cccnc1)C3C(=O)NC1CCCCC1` (stereo not drawn), the Potency result is “inactive”.

As for `N#Cc1c2c(c(N3CCN(CCO)CC3)n3c1nc1ccccc13)CCCC2`, the Potency result was “inactive”.

Take `COc1ccc(OC)c(Nc2nc(-c3ccc(O)c(O)c3)cs2)c1`: the Potency was 7.94 µM (active).

On to `O=C(Cc1ccccc1)n1nc(-c2ccccc2)nc1NCc1ccco1`, for which the Potency entry is “inactive”.

On to `c1ccc(CSc2nnc(-c3ccco3)n2Cc2ccccc2)cc1`, for which the Potency result is “inactive”.

`O=C(Nc1cccc2c1CCCC2)C1CCN(C(=O)NC2CCCCC2)CC1`: the Potency result was “inactive”.

Consider `COc1ccccc1N1CCN(C(=O)c2cc3c(-c4ccc(Cl)cc4)nn(C)c3s2)CC1`, for which the Potency entry was “inactive”.

For `CCCCCCCCCCCC(=O)O`, the Potency entry was “inactive”.

On to `COc1nc(NCc2ccc(Cl)cc2)nc(OC)n1`, for which the Potency result is “inactive”.

In the case of `Cc1ccc(S(=O)(=O)N2CC(=O)Nc3ccccc32)cc1C`, the Potency entry was “inactive”.

Consider `CC1CCCN(C(=O)c2ccc3c(c2)C(=O)N(CCC2=CCCCC2)C3=O)C1` (stereo not drawn), for which the Potency entry was “inactive”.

For the molecule `Cc1cnc(NC(=O)CSc2nnc(-c3ccccc3)n2Cc2ccccc2)s1`, the Potency result is “inactive”.

`CC1(C)CC(=O)C(C=NCc2cccnc2)=C(O)C1`: the Potency entry was “inactive”.

Take `O=C(CC1Nc2ccccc2NC1=O)Nc1ccccc1` (stereo not drawn): the Potency is 25.1 µM (active).

For `O=C(Nc1nnc(CCc2ccccc2)s1)C1CCCO1` (stereo not drawn), the Potency result was “inactive”.

On to `CCOC(=O)C1C(=O)NC(N2CCN(c3ccccc3)CC2)=NC1c1ccco1` (stereo not drawn), for which the Potency result was “inactive”.

With `CCCC[C@@H]1C[C@H]1C(NC(=O)c1ccco1)c1ccc(C(=O)OC)cc1` (stereo partly drawn), the Potency entry was “inactive”.

Regarding `O=Cc1c(Cl)cccc1Cl`, the Potency entry was “inactive”.

Regarding `Cn1nnc2cc(C(=O)NCCC3=CCCCC3)ccc21`, the Potency result was “inactive”.

`COc1ccccc1-c1nnc(SCC(=O)Nc2cc(C)on2)o1`: the Potency result is “inactive”.

For the molecule `Oc1cc2c(cc1O)CN(C(=S)NCCc1ccc(Cl)cc1)CCC2`, the Potency was 15.8 µM (active).

For `C=CCOc1ccc(/C=N/n2cncn2)cc1OC`, the Potency is 15.8 µM (active).

Regarding `COc1ccc(CN(C(=O)c2cccs2)c2nccs2)cc1OC`, the Potency result is “inactive”.

Turning to `CC(C)c1ccc2c(c1)c(SC(C)(C)C)c(CC(C)(C)C(=O)O)n2Cc1ccc(Cl)cc1`, the Potency is 10 µM (active) and 3.98 µM (active).

As for `CCn1c(SCC(=O)Nc2nc3ccc(OC)cc3s2)nnc1-c1ccoc1C`, the Potency result was “inactive”.

For the molecule `CCOc1ccccc1NC(=O)c1cc(S(=O)(=O)N2CCC3(CC2)OCCO3)ccc1F`, the Potency result was “inactive”.

For the molecule `O=C1c2ccccc2C(=O)N1CCc1nn[nH]n1`, the Potency result was “inactive”.

`COC(=O)[C@@H]1C[C@@]2(O)[C@H](O)[C@H](O)[C@H](O)C[C@H]2N1Cc1ccc(C)s1`: the Potency result is “inactive”.

Consider `Cn1c(=O)n(C)c(=O)n(CC(=O)N2CCCCC2)c1=O`, for which the Potency result is “inactive”.

On to `CO[C@H]1COC(=O)[C@@H](C)NC(=O)C/C=C\[C@@H](C)[C@H](OC)COC(=O)C/C=C\[C@@H]1C`, for which the activity change, negative = inhibition is -0.943% [at 11.4 µM].

On to `CCOc1ccc2nc(N3CCCN(C(=O)Nc4ccccc4C)CC3)c(C#N)cc2c1`, for which the Potency entry is “inactive”.

As to `COc1ccc(COC(=O)N/N=C2/C[C@@H](O)[C@@H](O)[C@@H]3[C@@H]4C(=O)N([C@@H](C)c5ccccc5)C(=O)[C@H]4CC[C@@H]23)cc1`, the activity change, negative = inhibition was -1.08% [at 11.4 µM].

In the case of `O=C(Nc1cccc(F)c1)c1ccc(S(=O)(=O)N2CCCC2)cc1`, the Potency result is “inactive”.

Turning to `CCOC(=O)c1c(NC(=O)c2ccc(Br)o2)sc2c1CCCC2`, the Potency is 25.1 µM (active).

As for `CC(=O)N1[C@H](C)C=C[C@]1(Cc1ccccc1)C(=O)NCc1ccccn1`, the Potency result is “inactive”.

With `C/C(=C\C(=O)c1cccnc1)Nc1ccc(C)c(C)c1`, the Potency result was “inactive”.

Turning to `CS(=O)(=O)N1CCN(C(=O)c2cc3ccccc3oc2=O)CC1`, the Potency entry was “inactive”.

As to `COc1cc2cc(CN(CCN3CCCC3)C(=O)Nc3ccccc3Cl)c(=O)[nH]c2cc1OC`, the Potency is 25.1 µM (active).

For `C=C[C@](C)(O)CCC1C(=C)CCC2[C@@](C)(CO)CCC[C@@]12C` (stereo partly drawn), the Potency result is “inactive”.

Turning to `CC(C)=CC1C(C(=O)O)C1(C)C` (stereo not drawn), the Potency result is “inactive”.

Consider `Cc1cc(C)c2nc(N3CCCC3)c(C#N)cc2c1`, for which the Potency is 31.6 µM (active).

Regarding `COC(=O)[C@@]1(Cc2ccccc2)[C@H]2c3cc(C(=O)N(C)C)n(CCSCCO)c3C[C@H]2CN1C(=O)c1ccccc1`, the Potency result is “inactive”.

For the molecule `N#CC1=C(N)Oc2cc(O)ccc2C1C1CCCCC1` (stereo not drawn), the Potency result was “inactive”.

`COc1cc(NC(=O)N2CCOCC2)cc(OC)c1`: the Potency result is “inactive”.

`C=CCc1cccc2cc(C(=O)N3CCN(C(=O)OCC)CC3)c(=O)oc12`: the Potency was 25.1 µM (active).

On to `Cc1cccc2cc(CN(Cc3ccc4c(c3)OCO4)Cc3nnnn3C3CCCC3)c(=O)[nH]c12`, for which the Potency result is “inactive”.

For the molecule `CN(CCc1ccccn1)S(=O)(=O)c1ccc2c3c(cccc13)C(=O)N2`, the Potency was 31.6 µM (active).

With `CCOC(=O)[C@]1(C(/C=C/c2ccco2)NC(=O)OC)CCCC1=O` (stereo partly drawn), the activity change, negative = inhibition is -2.18% [at 11.4 µM].
